Screening results (PubChem)
ALDH1A1 inh – ALDH1A1 (human) enzyme inhibition; P00352; Purified ALDH1A1, NADH fluorescence, propionaldehyde substrate; Potency, µM (highest dose often 75.3 µM), for inactives: top-dose activity, negative = inhibition, most hits filed as inhibitors; actives 7.3% (n = 220,000); AID 1030;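 note: potency is the fitted concentration of half-maximal effect; plate controls were no enzyme wells and a reference inhibitor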
Target sequence (P00352 whole entry, looked up): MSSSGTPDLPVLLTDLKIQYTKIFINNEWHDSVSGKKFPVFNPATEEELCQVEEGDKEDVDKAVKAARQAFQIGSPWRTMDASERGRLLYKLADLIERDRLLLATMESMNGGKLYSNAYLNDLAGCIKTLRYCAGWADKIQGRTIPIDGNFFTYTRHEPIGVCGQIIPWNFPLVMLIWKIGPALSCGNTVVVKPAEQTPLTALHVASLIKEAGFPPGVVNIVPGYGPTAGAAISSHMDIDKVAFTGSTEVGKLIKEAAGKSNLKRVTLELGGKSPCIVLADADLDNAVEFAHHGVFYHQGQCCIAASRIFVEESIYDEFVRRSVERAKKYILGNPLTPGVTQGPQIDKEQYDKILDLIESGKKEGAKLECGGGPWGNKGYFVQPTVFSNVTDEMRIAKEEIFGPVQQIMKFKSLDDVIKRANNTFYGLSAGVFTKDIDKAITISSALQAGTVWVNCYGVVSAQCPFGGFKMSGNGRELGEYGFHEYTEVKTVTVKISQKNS
HPGD inh – inhibitors of human 15-hydroxyprostaglandin dehydrogenase (HPGD). Potency, µM, for the others: at the top dose activity change, negative = inhibition, usual class: inhibitors. AID 894. actives 4.3% (n = 150,000). purified HPGD, NADH fluorescence kinetic, PGE2 substrate. P15428; note: potency is the fitted concentration of half-maximal effect
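20 nM HPGD preincubated 15 min at room temperature with compound in 50 mM Tris-HCl pH 8, 0.01% Tween 20. Started with 1 mM NAD+ and 30 uM prostaglandin E2; NADH fluorescence (360/450 nm) read 5 times over 30-s intervals, last minus first.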
KinaseGlo FLuc – blocks Kinase-Glo luciferase, a counter-screen artifact. actives 0.28% (n = 200,000). Potency, µM (titrated, usually from 38.3 µM), inactives show at the top dose activity change, negative = inhibition, usual class: inhibitors. Q27757. Kinase-Glo luciferase, ATP luminescence, 8 min; active = well fitted inhibition curve with a large enough effect; inconclusive = small, poorly fitted or top-dose-only effect; note: potency is the fitted concentration of half-maximal effect; nearly all actives have a fitted effect of over 60% in size
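Recombinant Kinase-Glo luciferase, 10 uM ATP (linear range), luciferin; imidazole pH 7.2 / KCl / MgCl2 / Tween / BSA buffer; 8 min RT; luminescence.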
Lamin A splicing – changes lamin A minigene splicing in HeLa cells. HeLa LMNA splicing GFP/RFP minigene ratio, 48 h. actives 0.01% (n = 200,000). AID 1487. Potency, µM (doses to about 46.1 µM), inactives show at the highest dose ratio change, negative = inhibition, most hits filed as inhibitors; active = well fitted inhibition curve with a large enough effect in the signal ratio, with a control signal flat, not every such curve was filed as active; inconclusive = small, poorly fitted or top-dose-only effect, or effect the other way, or a change in a side signal; the % refers to the signal ratio; note: potency is the fitted concentration of half-maximal effect
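S3 HeLa stable clones carrying a lamin A-EGFP splicing minigene plus DsRed2 were seeded at 600 cells/well in Opti-MEM with 2% FBS, pin-dosed and incubated 48 h at 37°C. Acumen cytometry (488 nm) gave the GFP/RFP total-intensity ratio.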
IMPase cell inh – cell-permeable inhibitors of inositol monophosphatase (IMPase); P97697; CHO-M1 cells, IP1 accumulation, HTRF TR-FRET ratio; inhibition (IP1 accumulation), % at 46.1 µM; 120,000 tested, under 10 active; AID 901; active = well fitted curve in the direction sought with a large enough effect in the signal ratio, not every such curve was filed as active; inconclusive = small, poorly fitted or top-dose-only effect, or a change in a side signal; inactive = no such curve, though single readings can be large or run the other way; the % refers to the signal ratio;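 note: cells stimulated with carbachol in lithium chloride buffer; plate controls were DMSO basal wells for no effect and reference inhibitor wells for full effect; higher means more IMPase inhibition seen as more IP1 and lower FRET ratio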
Target sequence (P97697 whole entry, looked up): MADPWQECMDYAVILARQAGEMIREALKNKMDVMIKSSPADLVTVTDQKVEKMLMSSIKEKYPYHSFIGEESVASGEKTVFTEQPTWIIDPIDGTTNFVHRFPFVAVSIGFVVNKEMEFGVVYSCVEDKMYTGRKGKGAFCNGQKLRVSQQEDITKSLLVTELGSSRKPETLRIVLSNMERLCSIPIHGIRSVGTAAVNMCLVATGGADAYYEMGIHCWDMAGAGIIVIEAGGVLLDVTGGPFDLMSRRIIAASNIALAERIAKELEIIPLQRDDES
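Seeded CHO-M1 cells were dosed with compound at up to 46 uM, stimulated with carbachol for 30 min, then lysed in IP-One detection reagents. Higher IP1 lowers the TR-FRET signal.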
PNC assembly inh – blocks assembly of the perinucleolar compartment; PC3M PTB-GFP, PNC prevalence imaging, 16 h; active compounds read low; activity change (PNC), negative = inhibition, % at 10 µM; actives 3.1% (n = 140,000);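 active = readout at or below -70, meaning at least 70% loss of cells showing the perinucleolar compartment, a nuclear body marking cancer cells; inconclusive = readout between -30 and a set limit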;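 note: plate controls were DMSO wells for no effect and camptothecin positive control wells for full effect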
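Read-out is percentage of cells bearing a perinucleolar compartment, from automated 20x imaging of fixed, Hoechst-stained PC3M PTB-GFP cells. Cells were seeded 4 h, then exposed 16 h to compound (23 nl of library stock) in duplicate plates.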
The depositor's hits bear a star; ? = inconclusive; nt = no result shown; [ ] = dose if it differs, or a comment. Compounds with a hit are over-represented: about 10% of the library has one in this group of screens. Unless noted, calls come from the whole dose curve; as a rule, active = well fitted inhibition curve with a large enough effect (not every such curve was filed as active); inconclusive = small, poorly fitted or top-dose-only effect, or another doubt; inactive = no such curve, though single readings can be large or run the other way. Unless noted, % is set by controls: 0 for no effect and ±100 for the full control effect.

SMILES	ALDH1A1 inh	HPGD inh	KinaseGlo FLuc	Lamin A splicing	IMPase cell inh	PNC assembly inh
Cc1cccc(NC(=O)COC(=O)CCc2ccc(S(=O)(=O)N3CCOCC3)cc2)c1C	3.55µM*	nt	4.1%	nt	nt	nt
COc1ccc2c(c1)c(C(=O)CNc1nc(C)cs1)c(C)n2C	?	-19.7%	9.2%	0.3%	9.7	-14.1
Cn1ccnc1SCC(=O)Nc1ccc2c(c1)OCO2	14.1µM*	nt	-4.8%	-8.9%[46 µM]	nt	nt
COc1ccc(-c2noc(-c3ccc4c(c3)OCO4)n2)cc1	?	?	-6.0%	-2.7%	5.1	33.2
CCN(CCO)c1ccc(NC(=S)Nc2cccc(S(=O)(=O)N(C)C)c2)cc1	25.1µM*	nt	2.0%	nt	nt	nt
COc1cccc(C2CC(=O)Nc3cc4c(cc32)OCO4)c1OC(C)C (centres undefined)	nt	nt	nt	nt	1.2	nt
O=C(CCn1c(=O)c2ccccc2n(Cc2cccc(Cl)c2)c1=O)NCCc1ccccc1	nt	nt	nt	nt	2.9	nt
O=C(NCC(c1ccc2c(c1)OCO2)N1CCN(c2ccccc2)CC1)C(=O)Nc1ccccc1 (centres undefined)	nt	nt	nt	17.8%[46 µM]	nt	nt
Cc1cc(C)cc(N=Cc2ccc([N+](=O)[O-])s2)c1	?	-9.5%	-1.6%	?	nt	39.0
CCC1CCCCN1C(=O)c1sc(-n2nc(C)c(Cc3ccccc3)c2C)nc1C (centres undefined)	nt	nt	nt	1.3%[46 µM]	nt	nt
CCCCc1nn2c(=O)cc(COC(=O)c3ccccc3NC(=O)c3ccccc3OC)nc2s1	nt	nt	nt	-5.4%[46 µM]	nt	nt
Cc1cn2c(=O)cc(COC(=O)COc3ccccc3C)nc2s1	nt	nt	nt	1.7%[46 µM]	nt	nt
COCCn1c(=O)c(-c2cn(C)c3ccccc23)nc2cnc(Oc3cccc(Cl)c3)nc21	-0.1%	nt	nt	12.8%	nt	nt
Cc1cccc(C)c1N1CC(=O)N(c2c(C)cccc2C)CC1=O	6.0%	-6.7%	4.3%	12.4%[0.0737 µM]	-8.0	24.3
O=C1NCCN1C(=O)N(c1ccccc1)c1ccccc1	?	-8.2%	2.1%	4.8%	-3.6	-124.4*
CCOc1ccc(NC(=O)c2cc(SC)ccc2Cl)cc1	1.5%	-2.8%	-3.6%	-6.0%	nt	-2.6
COC(=O)c1ccc(C(=S)N2CCOCC2)cc1	10µM*	28.2µM*	9.6%	-0.3%	0.4	9.6
COc1ccc(Nc2ccnc(Nc3ccc(OC)cc3)n2)cc1	?	-6.2%	1.2%	?	nt	-93.4*
O=C(OCc1nnc(-c2ccccc2)o1)c1cc(S(=O)(=O)N2CCOCC2)c(Cl)cc1Cl	3.7%	7.94µM*	-3.4%	3.8%	4.1	?
CCCc1c(C(=O)NNc2ccccc2OC)cnn1-c1ccccc1	7.94µM*	nt	nt	nt	nt	nt
O=C(CCN1C(=O)C2(OCCO2)c2ccccc21)c1ccccc1	-1.1%	-6.5%	-1.6%	2.0%	5.2	19.3
Cc1ccc(SCCC(=O)OCn2nnc3ccccc3c2=O)cc1	15µM*	nt	7.2%	?	nt	nt
C=CCn1c(N)c(C(=O)NCC2CCCO2)c2nc3ccccc3nc21 (centres undefined)	2.2%	nt	nt	?	-2.6	?
CC(=O)NCCNc1ccc([N+](=O)[O-])cn1	3.9%	-15.9%	-0.9%	2.9%	nt	30.4
COc1ccc(C(=O)Oc2ccc(C(=S)N3CCOCC3)cc2)cc1	7.08µM*	nt	-0.5%	?	nt	nt
SMILES	ALDH1A1 inh	HPGD inh	KinaseGlo FLuc	Lamin A splicing	IMPase cell inh	PNC assembly inh
Oc1c(N=Nc2ccccn2)ccc2ccccc12	-0.1%	-13.5%	11.2µM*	?	43.5	86.2
COc1ccccc1C(=O)n1nc(-c2ccccc2)nc1NCc1ccc(Cl)cc1	nt	nt	nt	nt	-1.4	nt
O=C1/C(=C/c2cccnc2)CC/C1=C\c1cccnc1	-4.7%	nt	-5.4%	5.0%[9.22 µM]	nt	nt
CC(C)(C)NC(=O)[C@H]1CN(Cc2cccnc2)CCN1C[C@@H](O)C[C@@H](Cc1ccccc1)C(=O)N[C@H]1c2ccccc2C[C@H]1O	19.8%	-21.2%	3.1%[39.9 µM]	?	nt	nt
CC(C)Cn1c(SCC(=O)N2CCCCC2)nc2ccccc2c1=O	22.4µM*	-10.5%	1.4%	-12.9%	2.0	43.3
Cn1c(SCC(=O)Nc2ccc3cn[nH]c3c2)nnc1-c1cnccn1	0.6%	-9.1%	11.0%	5.0%	-5.7	-100.0*
Cc1ccccc1CN1CCC(CNc2ncnc3onc(-c4ccc(Cl)cc4)c23)CC1	nt	nt	nt	-20.2%[46 µM]	nt	nt
CC1CCCC/C1=N\NC(=S)NCCc1ccccc1 (centres undefined)	14.1µM*	nt	0.4%	nt	nt	nt
COc1ccccc1NS(=O)(=O)c1cc(NC(=O)C(C)C)ccc1N1CCCCC1	9.46µM*	nt	-2.3%	nt	nt	nt
CCOC(=O)c1ccccc1NC(=O)CSc1nnnn1C1CCCCC1	3.55µM*	nt	nt	?	-7.0	-21.0
CSc1ncccc1C(=O)NCc1ccc(C)cc1	1.3%	14.1µM*	0.7%	5.9%	-4.9	-12.3
C=COCCNC(=S)Nc1ccccc1	0.9%	nt	-2.0%	?	nt	nt
CC(C)(C)OC(=O)N1CCC(c2c(C(=O)N3CCN(c4ncccn4)CC3)cnn2-c2ccc(F)cc2)CC1	nt	nt	nt	-10.0%[46 µM]	nt	nt
COc1ccccc1CNc1nc(-c2ccco2)nn1S(=O)(=O)c1ccc2ccccc2c1	nt	nt	nt	0.6%[46 µM]	nt	nt
CC(=O)c1ccc(-n2nnnc2SCC(=O)N2CCc3ccccc3C2)cc1	?	-14.2%	-1.7%	?	3.4	-81.5*
O=C(CCNc1ccc(Br)cc1)c1cccc([N+](=O)[O-])c1	0.631µM*	nt	-1.5%	?	nt	nt
CC(=O)Nc1ccc(OCC(O)Cn2c3ccccc3c3ccccc32)cc1 (centres undefined)	15.4%	-11.8%	2.9%	?	0.4	?
O=C(O)c1ccc2cc(-c3ccc(O)c(C45CC6CC(CC(C6)C4)C5)c3)ccc2c1	?	?	-0.7%	nt	nt	nt
Cc1nc(NC2CCCCC2)c2nc(-c3ccccc3)n(CCCN3CCCCC3C)c2n1 (centres undefined)	?	?	-2.2%	nt	nt	nt
COc1ncc2nc(CCc3ccccc3)c(=O)n(C3CC3)c2n1	18.9µM*	-20.1%	-2.6%	nt	nt	nt
C=CCN=C1NN=C(c2cc(C)n(CC=C)c2C)CS1	?	-25.6%	?	6.5%	nt	-0.5
Cc1ccc(C)c(NC(=O)CSc2ccc(-c3ccco3)nn2)c1	3.16µM*	-21.1%	2.1%	-2.4%	2.3	-5.0
Cc1ccc(-n2c3c(cc(C(=O)Nc4ccccc4C(N)=O)c2=O)C(=O)CC(C)(C)C3)cc1	nt	nt	nt	nt	-0.6	nt
CCCCn1c2c(c(=O)n(C)c1=O)C(c1ccc(OC)cc1)N1CCCCCC1=N2 (centres undefined)	0.141µM*	-11.1%	-6.9%	2.2%	9.1	-6.4
CCCSc1nnc(Sc2nnnn2-c2ccccc2)s1	11.2µM*	-28.3%	-1.4%	?	-3.4	9.4
